# Laboratory results taken from PubChem BioAssay AID434989 (The Scripps Research Institute Molecular Screening Center, 2010).
# In all, about 330,000 compounds went through this assay and about 1,400 (0.42%) were called active.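 The calls were made as follows: active = inhibition above its plate's threshold, mean inhibition of all tested compounds on the plate plus 3 SD (cut at about 37% in these data); inactive = the rest.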 The entries come from a sample that favours actives as a whole.
# Molecular target: Orexin/Hypocretin receptor type 1 (Homo sapiens) (UniProt O43613)
# Assay: OX1R (HCRTR1) antagonists, primary screen, fluorescence, CHO/OX1R cells, Fluo-8 calcium, orexin A (AID 434989);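 also: 0% = orexin A challenge wells and 100% = SB-334867-A antagonist wells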
# Conditions: Fluo-8 calcium fluorescence, at 5 µM, hits give high values
# Sequence of Orexin/Hypocretin receptor type 1 (Homo sapiens) (O43613 whole entry, looked up): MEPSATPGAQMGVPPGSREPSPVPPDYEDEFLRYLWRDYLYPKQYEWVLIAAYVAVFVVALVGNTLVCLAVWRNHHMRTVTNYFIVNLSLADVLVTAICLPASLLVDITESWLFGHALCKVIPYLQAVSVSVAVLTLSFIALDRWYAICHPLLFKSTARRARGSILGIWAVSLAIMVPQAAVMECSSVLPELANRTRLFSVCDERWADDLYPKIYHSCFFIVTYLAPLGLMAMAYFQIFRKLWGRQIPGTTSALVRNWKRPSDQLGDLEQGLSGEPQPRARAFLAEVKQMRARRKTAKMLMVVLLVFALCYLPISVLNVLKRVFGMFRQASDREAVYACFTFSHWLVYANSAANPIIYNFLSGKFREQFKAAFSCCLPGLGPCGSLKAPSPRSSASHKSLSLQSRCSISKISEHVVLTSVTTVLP
row,SMILES,inhibition
1,CN1CCN(C(=S)SCC(=O)Nc2ccc(Cl)cc2C(=O)c2ccccc2)CC1,-28.1% (inactive)
2,Cc1ccc(C(C)C)c(OCC(=O)N2CCN(CC(=O)N3CCOCC3)CC2)c1,4.64% (inactive)
3,CC(C(=O)Nc1ccc(Cl)cc1Cl)N1CC=C(c2ccccc2)CC1 (stereo not given),50% (active)
4,CC1=C(C(=O)Nc2ccccc2)SCCO1,-6.61% (inactive)
5,Cc1ccc(Cn2nnnc2CN2CCC(n3nnc4ccccc43)CC2)cc1,-21.8% (inactive)
6,Nc1ccc([N+](=O)[O-])cc1,-2.36% (inactive)
7,COc1cc2nc(N3CCN(C(=O)[C@@H]4CCCO4)CC3)nc(N)c2cc1OC,2.61% (inactive)
8,Cc1ccc(CN2CCCC(C(=O)c3ccc4c(c3)OCO4)C2)cc1C (stereo not given),-21.1% (inactive)
9,O=C1C2(Cl)C3(Cl)C4(Cl)C(Cl)(Cl)C5(Cl)C3(Cl)C1(Cl)C5(Cl)C24Cl (stereo not given),72.3% (active)
10,O=C(N/N=C/c1c(O)n(C2CC2)c(=S)[nH]c1=O)c1ccccc1,-22.4% (inactive)
